Drawing on ChEMBL document CHEMBL3433997, “St. Jude Leishmania screening dataset” (2016), this text covers inhibition for 34 molecules.

Holding throughout (type): functional
For assay [1], the target named is Solute carrier family 2, facilitated glucose transporter member 1 (Homo sapiens) (UniProt P11166). Nature of the assay: ST_JUDE_LEISH: Cytotoxicity at 2uM final concentration against transgenic Leishmania Mexicana promastigotes LmGLUT1 that are glucose transport deficient and complemented with the human glucose transporter GLUT1. Activity is measured by DNA content using SYBR green in vitro.
Solute carrier family 2, facilitated glucose transporter member 1 (Homo sapiens), sequence (P11166 whole entry): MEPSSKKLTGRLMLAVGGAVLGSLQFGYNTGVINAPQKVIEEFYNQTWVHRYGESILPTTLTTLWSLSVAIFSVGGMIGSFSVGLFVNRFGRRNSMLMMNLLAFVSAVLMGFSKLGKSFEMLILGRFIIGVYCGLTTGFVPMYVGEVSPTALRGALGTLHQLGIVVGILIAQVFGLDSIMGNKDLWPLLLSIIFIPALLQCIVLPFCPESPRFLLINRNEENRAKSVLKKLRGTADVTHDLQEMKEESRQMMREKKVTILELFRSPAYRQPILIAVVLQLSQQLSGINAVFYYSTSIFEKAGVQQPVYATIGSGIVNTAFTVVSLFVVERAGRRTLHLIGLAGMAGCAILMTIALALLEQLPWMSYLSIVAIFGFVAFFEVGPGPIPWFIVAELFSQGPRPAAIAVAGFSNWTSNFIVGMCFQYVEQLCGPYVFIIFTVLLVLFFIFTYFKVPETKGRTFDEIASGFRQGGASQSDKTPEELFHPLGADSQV

Assay [2] deals with Hexose transporter 1 (Plasmodium falciparum) (UniProt O97467). Kind of assay: ST_JUDE_LEISH: Cytotoxicity at 2uM final concentration against transgenic Leishmania Mexicana promastigotes LmPfHT that are glucose transport deficient and complemented with the Plasmodium falciparum hexose transporter. Activity is measured by DNA content using SYBR green in vitro.
Assay [3] concerns the target Glucose transporter (Leishmania mexicana) (UniProt O61059). Kind of assay: ST_JUDE_LEISH: Cytotoxicity at 2uM final concentration against transgenic Leishmania Mexicana promastigotes LmGT2 that are glucose transport deficient and complemented with the L. Mexicana glucose transporter 2. Activity is measured by DNA content using SYBR green in vitro.

With `CN(C)c1ccc(CN2CCC(CNC(=O)c3cc(-c4cccc(F)c4)cs3)C2)cc1` (configuration not stated), the inhibition is -1.95% in assay [1], -1.31% in assay [2] and -9.42% in assay [3].

Turning to `O=C(Nc1ccc2[nH]c(-c3ccc4nc(NC(=O)C5CCCCC5)sc4c3)nc2c1)C1CCCCC1`, the inhibition was 0.5% in assay [1], -0.34% in assay [2] and -1.71% in assay [3].

Regarding `C=Cc1ccc(-c2c(C)[nH]c(C)c(Br)c2=O)cc1`, the inhibition in assay [1] was 0.56%; in assay [2], 1.38%; in assay [3], -0.92%.

Consider `COc1ccc(-c2ccc(NC(=O)c3ccc(F)cc3)cc2)cc1CNC(C)C`, for which the inhibition in assay [1] turned out to be 0.84%; in assay [2], 1.24%; in assay [3] it was 4.68%.

Consider `COc1ccc2ncc(F)c(CCN3CCC(NCc4cnc5c(c4)NC(=O)CS5)CC3)c2c1`, for which the inhibition came out at 1.52% in assay [1], 2.49% in assay [2] and 2.03% in assay [3].

For the molecule `COc1ccc2ncc(F)c(CCN3C[C@H](CNCc4cc(F)c5c(c4)NC(=O)CO5)[C@H](O)C3)c2n1`, the inhibition is 3.52% in assay [1], 4.83% in assay [2] and 0.92% in assay [3].

With `CCCCCCOc1ccc(/C(N)=N\Cc2ccccc2)c2c1CCCC2`, the inhibition in assay [1] came to 2.62%; in assay [2] it was 3.36%; in assay [3] it was 0.11%.

As for `COc1cccc(CN2CCN(C(c3ccccc3)c3ccccc3)CC2)c1O`, the figures for the inhibition in assay [1], in assay [2] and in assay [3] were 6.87%, 6.03% and 2.74%, respectively.

Take `CC(C)n1c(CC2CCN(CC3CCN(C(=O)/C=C/c4ccc(Cl)c(Cl)c4)CC3)CC2)nc2ccccc21`: the figures for the inhibition in assay [1], in assay [2] and in assay [3] were -1.74%, -2.38% and -2.53%, respectively.

On to `COc1ccc2c(=O)c3ccc(OC)cc3[nH]c2c1`, for which the figures for the inhibition in assay [1], in assay [2] and in assay [3] were 1.08%, -2.12% and -0.67%, respectively.

`CCCCN(CCCC)Cc1cc(N(C)c2ccc([N+](=O)[O-])cn2)ccc1O`: the inhibition in assay [1] is 2.39%; in assay [2] it was -0.26%; in assay [3] it was 1.69%.

With `O=C(NCCc1cccc(F)c1)c1cc(Br)cc(N2CCN(c3ccncc3)CC2)c1`, the inhibition in assay [1] turned out to be 6.76%; in assay [2], 5.57%; in assay [3], 3.44%.

For the molecule `COc1ccc(CCNC(=O)c2ccc(-n3cc(NC(=O)c4cccnc4)cn3)cc2)cc1OC`, the inhibition in assay [1] came to 3.78%; in assay [2] it was 3.85%; in assay [3] it was 3.79%.

As for `COc1cccc(CN2Cc3ccccc3OC3(CCN(Cc4c[nH]c5cnccc45)CC3)C2)c1`, the inhibition in assay [1] was -0.87%; in assay [2] it was -0.52%; in assay [3], 0.59%.

Take `O=C(NCCNc1ccnc2cc(Cl)ccc12)c1ccccc1F`: the inhibition in assay [1] is -1.91%; in assay [2], 1.06%; in assay [3], -0.19%.

As to `Fc1cccc(Nc2nc(NCCc3ccc(Cl)cc3)nc(Nc3cccc(F)c3)n2)c1`, the inhibition in assay [1] was 2.39%; in assay [2], 2.12%; in assay [3], -4.86%.

Turning to `COc1cc(NC(=O)c2sc(-c3ccc(Cl)cc3)cc2Cl)ccc1OCCN1CCCC1`, the inhibition was found to be 9.58% in assay [1], 9.57% in assay [2] and 9.29% in assay [3].

Consider `O=C(/C=C/c1ccccc1Cl)Nc1ccc(Br)c(OCCN2CCCCC2)c1`, for which the inhibition in assay [1] is 2.43%; in assay [2], 2.16%; in assay [3] it was -0.1%.

As to `COc1ccc(Cl)cc1NC(=O)C(C)Nc1ccc(-c2ccccc2)cc1` (configuration not stated), the inhibition came out at 2.84% in assay [1], 2.75% in assay [2] and 5.12% in assay [3].

Turning to `COc1c(C2CCN(CCCCNC(=O)C=Cc3ccccc3C(F)(F)F)CC2)ccc2c1CCCC2`, the inhibition in assay [1] was -0.06%; in assay [2] it was -0.81%; in assay [3], -0.49%.

For `Nc1ncc(-c2ccc(Br)cc2)c(N)n1`, the results for the inhibition in assay [1], in assay [2] and in assay [3] were 1.2%, -0.78% and -0.3%, respectively.

For `CCCN1CCN(CCCNc2c3ccccc3nc3ccccc23)CC1`, the inhibition in assay [1] worked out at 73.1%; in assay [2] it was 78.2%; in assay [3] it was 65.1%.

Consider `COc1ccc2nccc(N3CCCN(CCNS(=O)(=O)c4ccc5c(c4)NC(=O)CS5)CC3)c2n1`, for which the values for the inhibition in assay [1], in assay [2] and in assay [3] were 0.19%, 1% and -0.73%, respectively.

With `Cc1cc(NCCCCCCCCNc2cc(C)nc3ccccc23)c2ccccc2n1`, the inhibition in assay [1] is -0.97%; in assay [2], 1.84%; in assay [3], 0.69%.

Consider `CN1CCC(Oc2ccc(CN3CC[C@H](NC(=O)c4cc(F)cc(F)c4)C3)c3ccccc23)C1` (some centres not stated), for which the inhibition in assay [1] is 7.53%; in assay [2], 1.81%; in assay [3], 3.76%.

As for `COc1ccc(NC(=O)N2CCCN(CCCCCNC(=O)/C=C/c3ccc(Cl)cc3)CC2)cc1Cl`, the results for the inhibition in assay [1], in assay [2] and in assay [3] were 2.15%, 2.96% and 0.93%, respectively.

With `O=c1[nH]ccc2nc(N[C@@H]3CCNC3)nc(Nc3ccc4c(c3)S(=O)(=O)CC4)c12`, the inhibition in assay [1] came to 5.93%; in assay [2] it was 1.38%; in assay [3], 4.85%.

Take `CCCCCC(C)c1cc(O)c2c(c1)OC(C)(C)C=C2C1=CCN(Cc2ccccc2)CC1` (configuration not stated): the inhibition in assay [1] turned out to be 3.67%; in assay [2] it was 3.53%; in assay [3], 3.47%.

As for `CC(C)NCc1cccc(-c2cccc(-c3nc4cc(F)ccc4[nH]3)c2)c1`, the inhibition in assay [1] amounted to 14.2%; in assay [2], 11.4%; in assay [3] it was 11.6%.

Take `CC(C)=CCN1CCC(C(=O)Nc2ccc(-c3nc4ccccc4[nH]3)cc2)CC1`: the inhibition in assay [1] is 5.64%; in assay [2], 5.1%; in assay [3] it was 6.97%.

As for `CC(=O)NC(c1cccs1)c1cc(Cl)c2cccnc2c1O` (configuration not stated), the figures for the inhibition in assay [1], in assay [2] and in assay [3] were 7.76%, 6.65% and 7.85%, respectively.

Turning to `CC(C)(C)Nc1cc(C(=O)N[C@@H](Cc2ccccc2)[C@H](O)CNC2CCOCC2)cc(N2CCCCS2(=O)=O)c1`, the inhibition was 0.29% in assay [1], 0.07% in assay [2] and -0.61% in assay [3].

Regarding `COc1ccccc1C1CCN(C2CCC(NC(=O)/C=C/c3cccc(C(F)(F)F)c3)CC2)CC1` (configuration not stated), the inhibition was found to be 3.95% in assay [1], 3.68% in assay [2] and 5.04% in assay [3].

Regarding `N#Cc1cccc(NC(=O)c2ccc(S(=O)(=O)NCC3CCCN3CC3CCCCC3)cc2)c1` (configuration not stated), the figures for the inhibition in assay [1], in assay [2] and in assay [3] were 2.47%, 4.27% and 1.88%, respectively.

Broadly, the inhibition is the change of the read-out against control, counted positive when it falls.
